Laboratory results as given in the supplement of paper PMC10849652.
Of roughly 8,800 targets only a part is listed; those with a hit were picked by preference. About 0.5% of all pairs of compound and target were hits. Unmarked numbers belong to inactive results.

Legend:
Assay in all cases: log2 fold change, soluble protein after heating vs DMSO (PISA); higher = thermal stabilisation; K562 lysate, 10 uM; active = over 0.2 and 3.5 SD of the protein, either way, in both replicates (recomputed)
[1] = compound: C=CC(=O)N1CCC[C@@H](n2nc(-c3ccc(Oc4ccccc4)cc3)c3c(N)ncnc32)C1 [ibrutinib]
How it was run: (§1)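 A 30 min treatment with 10 μM compound was applied to crude K562 extract at 1 mg/mL protein in PBS pH 7.4 with 1 mM MgCl2. Heating for 3 min spanned 48°C-58°C, after which aliquots were pooled, adjusted to 0.5% NP-40 at 4°C and spun at 21,000xg for 90 min. TMTpro 16plex LC-MS/MS of the supernatant, with channel sums equalised, gave values recorded as log-two fold change in thermal stability against solvent controls, from duplicates.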

[2] = compound: CC(=O)c1cnc2ccc(-c3cc(Cl)c(O)c(Cl)c3)nc2c1N[C@H]1CC[C@H](CN(C)C)CC1
How it was run: as §1

[3] = compound: CC(C)(C)Cn1c(N)nc2ccc(-c3[nH]c(C(C)(C)C)nc3-c3ccc(F)cc3)nc21 [ralimetinib]
How it was run: as §1

[4] = compound: CC(C)(O)CC(=O)NCCn1ccc2ncnc(Nc3ccc(Oc4cccc(C(F)(F)F)c4)c(Cl)c3)c21
How it was run: as §1

[5] = compound: CC(C)C1=C2N=C(C=C(N2N=C1)NCC3=CC=CC=C3)NCCCCCCN
How it was run: as §1

[6] = compound: CC1=C(C(CC(=O)N1)C2=CC=C(C=C2)C(F)(F)F)C(=O)NC3=C(C=C4C(=C3)C=NN4)F
How it was run: as §1

[7] = compound: CC1=C(C2=C(C=C1)C(=O)C3=CC=CC=C3N2CCCN)C
How it was run: as §1

[8] = compound: CC1=C(C=C(C=C1)NC(=O)C2=CC(=CC=C2)C(C)(C)C#N)NC3=CC4=C(C=C3)N=CN(C4=O)C
How it was run: as §1

[9] = compound: CC1=C(C=C(C=C1)NC(=O)C2=CC(=CC=C2)N(C)C)NC(=O)C3=CC=C(C=C3)O
How it was run: as §1

[10] = compound: CC1=CC=C(C=C1)SC2=C3C=C(SC3=CN=C2)C(=O)N
How it was run: as §1

[11] = compound: CCCS(=O)(=O)Nc1ccc(F)c(C(=O)c2c[nH]c3ncc(-c4ccc(Cl)cc4)cc23)c1F [vemurafenib]
How it was run: as §1

[12] = compound: CCCS(=O)(=O)Nc1ccc(F)c(C(=O)c2c[nH]c3ncc(Cl)cc23)c1F
How it was run: as §1

[13] = compound: CCN(CCCOc1ccc2c(Nc3cc(CC(=O)Nc4cccc(F)c4)[nH]n3)ncnc2c1)CCOP(=O)(O)O [barasertib]
How it was run: as §1

[14] = compound: CC[C@@H]1C(=O)N(C)c2cnc(Nc3ccc(C(=O)NC4CCN(C)CC4)cc3OC)nc2N1C1CCCC1
How it was run: as §1

[15] = compound: CC[C@@H]1C(=O)N(C)c2cnc(Nc3ccc(C(=O)N[C@H]4CC[C@H](N5CCN(CC6CC6)CC5)CC4)cc3OC)nc2N1C(C)C [volasertib]
How it was run: as §1

[16] = compound: CCn1c(C(=O)N(C2CC2)C2CC2)cc2c3c(ncn3C)c(Nc3cc(C)n(C)n3)nc21
How it was run: as §1

[17] = compound: CCn1cc(-c2ccnc3[nH]c(-c4cccc(CN(C)C)c4)cc23)c(-c2ccc(NC(=O)N(C)C)cc2)n1
How it was run: as §1

[18] = compound: CN1CCC(CNc2ccc3ncc(-c4cccc(OC(F)(F)F)c4)n3n2)CC1
How it was run: as §1

[19] = compound: CN1CCN(CCOc2cc(OC3CCOCC3)c3c(Nc4c(Cl)ccc5c4OCO5)ncnc3c2)CC1 [saracatinib]
How it was run: as §1

[20] = compound: CN1CCN(c2nc(C3=C(c4c[nH]c5ccccc45)C(=O)NC3=O)c3ccccc3n2)CC1 [sotrastaurin]
How it was run: as §1

UniProt Q6GQQ9, sequence (Q6GQQ9 whole entry, looked up): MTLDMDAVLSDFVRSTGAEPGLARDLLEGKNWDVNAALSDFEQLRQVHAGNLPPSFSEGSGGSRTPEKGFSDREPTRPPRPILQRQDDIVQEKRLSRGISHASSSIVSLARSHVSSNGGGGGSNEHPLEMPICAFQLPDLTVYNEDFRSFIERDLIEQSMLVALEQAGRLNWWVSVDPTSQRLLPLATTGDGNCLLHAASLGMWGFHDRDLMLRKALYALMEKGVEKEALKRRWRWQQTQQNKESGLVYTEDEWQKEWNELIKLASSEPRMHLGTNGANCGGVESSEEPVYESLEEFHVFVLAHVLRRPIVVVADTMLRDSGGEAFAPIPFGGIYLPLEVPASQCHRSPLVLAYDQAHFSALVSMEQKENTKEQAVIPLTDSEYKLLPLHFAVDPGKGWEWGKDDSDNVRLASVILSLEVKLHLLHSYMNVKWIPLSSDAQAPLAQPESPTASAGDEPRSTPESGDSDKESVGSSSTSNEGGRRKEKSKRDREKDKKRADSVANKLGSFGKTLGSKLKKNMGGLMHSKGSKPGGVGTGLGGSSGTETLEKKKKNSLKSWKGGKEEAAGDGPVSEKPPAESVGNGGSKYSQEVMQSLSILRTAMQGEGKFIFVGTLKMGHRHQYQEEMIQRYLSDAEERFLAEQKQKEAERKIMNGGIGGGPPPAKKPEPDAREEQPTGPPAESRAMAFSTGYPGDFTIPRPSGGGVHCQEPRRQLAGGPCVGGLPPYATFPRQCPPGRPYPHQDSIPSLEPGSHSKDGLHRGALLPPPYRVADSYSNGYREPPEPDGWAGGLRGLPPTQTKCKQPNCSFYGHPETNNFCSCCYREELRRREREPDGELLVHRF
UniProt P00156, sequence (P00156 whole entry, looked up): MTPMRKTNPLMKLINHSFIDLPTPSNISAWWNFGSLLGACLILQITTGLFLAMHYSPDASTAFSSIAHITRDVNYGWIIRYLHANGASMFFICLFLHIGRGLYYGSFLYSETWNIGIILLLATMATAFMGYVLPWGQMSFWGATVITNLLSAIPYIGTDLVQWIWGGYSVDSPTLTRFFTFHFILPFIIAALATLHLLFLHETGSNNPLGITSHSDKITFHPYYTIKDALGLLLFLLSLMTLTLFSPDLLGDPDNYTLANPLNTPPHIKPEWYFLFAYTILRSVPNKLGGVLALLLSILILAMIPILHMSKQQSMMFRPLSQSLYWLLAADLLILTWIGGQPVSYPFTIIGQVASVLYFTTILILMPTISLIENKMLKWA
UniProt O76041, sequence (O76041 whole entry, looked up): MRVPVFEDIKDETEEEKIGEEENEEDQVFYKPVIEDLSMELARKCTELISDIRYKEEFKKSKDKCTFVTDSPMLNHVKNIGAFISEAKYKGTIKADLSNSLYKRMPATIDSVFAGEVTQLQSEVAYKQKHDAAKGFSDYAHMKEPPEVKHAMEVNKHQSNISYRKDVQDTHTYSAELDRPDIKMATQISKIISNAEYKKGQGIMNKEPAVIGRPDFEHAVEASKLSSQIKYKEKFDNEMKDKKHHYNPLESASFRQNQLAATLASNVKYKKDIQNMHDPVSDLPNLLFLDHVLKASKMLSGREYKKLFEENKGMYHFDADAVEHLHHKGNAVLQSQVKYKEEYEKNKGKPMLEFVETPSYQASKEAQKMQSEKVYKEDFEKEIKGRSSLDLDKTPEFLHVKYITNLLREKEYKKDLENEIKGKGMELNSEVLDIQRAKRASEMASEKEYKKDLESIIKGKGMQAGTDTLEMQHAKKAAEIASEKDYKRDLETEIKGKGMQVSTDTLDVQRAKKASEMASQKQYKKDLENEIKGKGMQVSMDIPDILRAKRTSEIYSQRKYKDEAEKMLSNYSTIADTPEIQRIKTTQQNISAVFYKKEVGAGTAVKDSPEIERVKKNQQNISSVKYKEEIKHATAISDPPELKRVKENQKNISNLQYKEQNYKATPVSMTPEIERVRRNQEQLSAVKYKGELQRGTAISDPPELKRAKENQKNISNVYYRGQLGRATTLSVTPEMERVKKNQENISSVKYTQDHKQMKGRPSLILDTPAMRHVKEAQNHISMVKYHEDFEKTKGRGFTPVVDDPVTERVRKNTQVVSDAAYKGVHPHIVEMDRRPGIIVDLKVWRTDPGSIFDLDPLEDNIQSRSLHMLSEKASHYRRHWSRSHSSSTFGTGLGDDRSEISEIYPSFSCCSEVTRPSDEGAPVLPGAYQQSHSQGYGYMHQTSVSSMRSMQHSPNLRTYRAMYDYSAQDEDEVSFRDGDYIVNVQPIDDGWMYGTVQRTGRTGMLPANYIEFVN
UniProt Q9BTX1, sequence (Q9BTX1 whole entry, looked up): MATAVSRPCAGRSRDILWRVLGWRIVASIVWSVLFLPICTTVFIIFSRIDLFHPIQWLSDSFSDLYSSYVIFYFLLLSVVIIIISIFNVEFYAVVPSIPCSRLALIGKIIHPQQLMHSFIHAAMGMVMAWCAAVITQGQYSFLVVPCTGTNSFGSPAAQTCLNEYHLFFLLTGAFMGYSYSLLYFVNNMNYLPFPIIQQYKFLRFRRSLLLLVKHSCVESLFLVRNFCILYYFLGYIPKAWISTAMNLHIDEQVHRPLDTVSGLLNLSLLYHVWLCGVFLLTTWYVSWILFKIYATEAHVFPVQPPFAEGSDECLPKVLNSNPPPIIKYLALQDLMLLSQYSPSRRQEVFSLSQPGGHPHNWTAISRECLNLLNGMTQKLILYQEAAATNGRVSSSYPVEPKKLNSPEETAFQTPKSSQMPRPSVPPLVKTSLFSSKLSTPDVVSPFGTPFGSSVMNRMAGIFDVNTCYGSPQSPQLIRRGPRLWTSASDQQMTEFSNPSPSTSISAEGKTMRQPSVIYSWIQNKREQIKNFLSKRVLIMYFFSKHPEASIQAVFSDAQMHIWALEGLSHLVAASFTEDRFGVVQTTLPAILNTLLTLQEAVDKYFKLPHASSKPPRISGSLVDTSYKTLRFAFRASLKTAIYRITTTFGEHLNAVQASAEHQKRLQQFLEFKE
UniProt Q460N5, sequence (Q460N5 whole entry, looked up): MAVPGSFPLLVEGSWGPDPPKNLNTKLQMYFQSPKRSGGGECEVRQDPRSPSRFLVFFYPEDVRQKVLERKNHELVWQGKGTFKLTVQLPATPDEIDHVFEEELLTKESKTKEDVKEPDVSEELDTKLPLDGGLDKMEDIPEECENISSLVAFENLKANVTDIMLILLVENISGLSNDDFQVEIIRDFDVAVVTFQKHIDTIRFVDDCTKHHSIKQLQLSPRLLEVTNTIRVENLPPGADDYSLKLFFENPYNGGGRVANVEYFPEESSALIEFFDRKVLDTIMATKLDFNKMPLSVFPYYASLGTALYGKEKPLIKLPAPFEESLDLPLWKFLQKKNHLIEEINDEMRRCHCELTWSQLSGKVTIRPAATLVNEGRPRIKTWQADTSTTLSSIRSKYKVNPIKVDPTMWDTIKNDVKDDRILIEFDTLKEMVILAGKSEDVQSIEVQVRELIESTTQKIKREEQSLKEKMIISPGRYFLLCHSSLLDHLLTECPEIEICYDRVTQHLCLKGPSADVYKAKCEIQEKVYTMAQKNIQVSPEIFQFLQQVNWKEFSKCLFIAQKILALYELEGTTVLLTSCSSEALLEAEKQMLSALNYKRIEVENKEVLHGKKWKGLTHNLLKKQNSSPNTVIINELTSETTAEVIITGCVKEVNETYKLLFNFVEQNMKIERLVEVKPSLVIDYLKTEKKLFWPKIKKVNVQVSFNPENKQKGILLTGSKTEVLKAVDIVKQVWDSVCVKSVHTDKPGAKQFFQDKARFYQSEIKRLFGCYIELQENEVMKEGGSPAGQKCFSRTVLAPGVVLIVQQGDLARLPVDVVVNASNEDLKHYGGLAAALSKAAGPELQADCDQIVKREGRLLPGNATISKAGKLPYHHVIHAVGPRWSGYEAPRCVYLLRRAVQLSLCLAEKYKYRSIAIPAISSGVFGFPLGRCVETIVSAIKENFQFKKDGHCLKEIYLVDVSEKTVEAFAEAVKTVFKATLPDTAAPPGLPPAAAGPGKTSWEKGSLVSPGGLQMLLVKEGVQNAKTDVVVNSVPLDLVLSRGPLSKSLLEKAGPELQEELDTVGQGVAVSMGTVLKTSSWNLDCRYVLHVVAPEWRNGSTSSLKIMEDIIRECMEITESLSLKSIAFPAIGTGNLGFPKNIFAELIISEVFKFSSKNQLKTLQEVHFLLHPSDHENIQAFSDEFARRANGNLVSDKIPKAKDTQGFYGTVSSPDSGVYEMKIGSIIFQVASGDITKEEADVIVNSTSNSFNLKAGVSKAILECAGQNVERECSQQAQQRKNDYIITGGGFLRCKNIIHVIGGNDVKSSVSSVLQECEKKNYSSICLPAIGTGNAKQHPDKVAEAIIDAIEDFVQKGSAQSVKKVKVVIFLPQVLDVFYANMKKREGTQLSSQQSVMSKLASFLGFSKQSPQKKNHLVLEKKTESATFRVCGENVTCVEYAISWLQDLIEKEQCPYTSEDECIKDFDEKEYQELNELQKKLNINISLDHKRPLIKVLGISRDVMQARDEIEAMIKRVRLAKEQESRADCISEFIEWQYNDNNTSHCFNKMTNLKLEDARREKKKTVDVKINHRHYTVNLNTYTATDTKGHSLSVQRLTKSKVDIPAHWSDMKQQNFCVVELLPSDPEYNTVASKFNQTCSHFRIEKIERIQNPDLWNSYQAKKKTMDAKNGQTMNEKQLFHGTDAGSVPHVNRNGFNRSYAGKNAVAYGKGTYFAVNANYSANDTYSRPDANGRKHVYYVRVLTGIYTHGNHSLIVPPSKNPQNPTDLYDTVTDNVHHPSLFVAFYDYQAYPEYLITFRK
UniProt P15559, sequence (P15559 whole entry, looked up): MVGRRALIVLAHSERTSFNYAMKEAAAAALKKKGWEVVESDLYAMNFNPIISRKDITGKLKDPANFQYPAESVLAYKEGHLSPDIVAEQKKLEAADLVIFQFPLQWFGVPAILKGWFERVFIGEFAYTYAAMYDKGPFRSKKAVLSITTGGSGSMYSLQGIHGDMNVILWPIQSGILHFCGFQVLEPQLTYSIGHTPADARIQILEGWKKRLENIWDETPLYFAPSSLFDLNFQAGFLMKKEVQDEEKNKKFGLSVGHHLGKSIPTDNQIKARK

| Target | log2 fold change [1] | log2 fold change [2] | log2 fold change [3] | log2 fold change [4] | log2 fold change [5] | log2 fold change [6] | log2 fold change [7] | log2 fold change [8] | log2 fold change [9] | log2 fold change [10] | log2 fold change [11] | log2 fold change [12] | log2 fold change [13] | log2 fold change [14] | log2 fold change [15] | log2 fold change [16] | log2 fold change [17] | log2 fold change [18] | log2 fold change [19] | log2 fold change [20] |
| --- | --- | --- | --- | --- | --- | --- | --- | --- | --- | --- | --- | --- | --- | --- | --- | --- | --- | --- | --- | --- |
| NELFCD (UniProt Q8IXH7) | 0.039 | 0.013 | 0.019 | -0.043 | 0.009 | 0.007 | 0.013 | 0.011 | 0.049 | -0.02 | 0.014 | 0.037 | 0.047 | 0.006 | -0.032 | 0.02 | 0.089 | -0.049 | -0.005 | 0.012 |
| PARD3 (UniProt Q8TEW0) | 0.026 | 0.134 | -0.017 | -0.011 | 0.001 | 0.011 | 0.006 | 0.116 | 0.01 | -0.068 | 0.145 | -0.017 | -0.123 | -0.009 | -0.016 | -0.032 | -0.147 | -0.08 | 0.016 | 0.004 |
| OTUD7B (UniProt Q6GQQ9) | -0.008 | 0.004 | 0.026 | 0.005 | -0.034 | -0.011 | -0.019 | 0.239 (active) | 0 | 0.047 | 0.033 | 0.011 | 0.116 | -0.029 | -0.049 | 0.018 | 0.017 | -0.042 | 0.015 | -0.011 |
| NQO1 (UniProt P15559) | 0.009 | -0.003 | 0.033 | 0.081 | -0.009 | 0.001 | 0.159 | 0.038 | -0.025 | 0.067 | -0.014 | 0.026 | 0.163 | -0.097 | -0.082 | -0.023 | -0.067 | -0.035 | 0.155 | 0.034 |
| ORC2 (UniProt Q13416) | 0.012 | -0.011 | 0.044 | 0.032 | -0.014 | 0.016 | -0.089 | -0.005 | -0.014 | 0.021 | 0.048 | 0.007 | 0.003 | -0.077 | -0.048 | 0.002 | -0.002 | -0.085 | 0.007 | 0.049 |
| MSI2 (UniProt Q96DH6) | 0.044 | -0.024 | 0.032 | -0.039 | 0.015 | -0.029 | 0.009 | -0.315 (active) | 0.03 | 0.054 | 0.039 | -0.007 | 0.009 | 0.016 | -0.023 | 0.13 | -0.014 | 0.002 | -0.015 | -0.002 |
| NAP1L5 (UniProt Q96NT1) | -0.056 | 0.018 | -0.034 | 0.034 | -0.037 | -0.036 | -0.045 | -0.13 | -0.036 | -0.009 | -0.094 | 0.005 | 0.037 | 0.181 | -0.033 | 0.052 | 0.62 (active) | -0.205 | -0.15 | 0.08 |
| ORC5 (UniProt O43913) | 0.05 | 0 | 0.047 | -0.001 | 0.022 | -0.027 | -0.008 | 0.012 | 0.053 | -0.007 | -0.059 | -0.001 | -0.052 | -0.156 | -0.023 | 0.013 | -0.038 | 0.01 | -0.001 | 0.024 |
| NDC1 (UniProt Q9BTX1) | 0.009 | -0.02 | 0.007 | -0.012 | -0.013 | -0.009 | -0.031 | 0.032 | 0.007 | 0.072 | 0.053 | -0.051 | 0.075 | 0.081 | 0.016 | -0.02 | -0.3 | 0.155 | 0.032 | 0.011 |
| PARP14 (UniProt Q460N5) | 0.029 | -0.051 | -0.03 | 0.015 | 0.074 | 0.049 | 0.011 | -0.007 | 0.002 | -0.135 | 0.067 | 0.062 | 0.038 | 0.007 | 0.001 | 0.003 | -0.08 | 0.075 | 0.119 | -0.058 |
| NUP160 (UniProt Q12769) | 0.063 | -0.007 | 0.062 | 0.017 | -0.021 | 0.01 | 0.005 | 0.012 | -0.021 | 0.001 | -0.039 | 0.02 | 0.052 | -0.106 | -0.105 | 0.043 | 0.057 | -0.058 | 0.043 | -0.01 |
| NEBL isoform 2 (UniProt O76041) | -0.04 | 0.015 | -0.038 | 0.027 | 0.027 | -0.012 | -0.028 | 0 | 0.011 | -0.013 | 0.014 | 0.009 | -0.078 | 0.02 | 0.051 | -0.041 | -0.108 | 0.084 | 0.023 | -0.039 |
| NONO (UniProt Q15233) | -0.013 | 0.006 | 0.008 | -0.002 | 0.006 | -0.006 | -0.006 | -0.016 | 0.015 | 0.014 | -0.005 | 0.018 | -0.006 | -0.032 | -0.049 | 0 | 0.076 | -0.043 | 0.004 | -0.015 |
| NOSIP (UniProt Q9Y314) | 0.028 | 0.037 | 0 | 0.009 | -0.014 | -0.009 | 0 | 0.047 | 0.027 | -0.009 | -0.008 | 0.034 | 0.012 | 0.017 | -0.035 | -0.005 | -0.013 | 0.016 | 0.008 | -0.014 |
| MT-CYB (UniProt P00156) | 0.133 | -0.055 | 0.001 | -0.064 | -0.094 | 0.03 | -0.107 | 0.039 | -0.093 | 0.198 | 0.004 | -0.03 | -0.054 | 0 | 0.056 | -0.097 | -0.993 (active) | 0.521 (active) | 0.047 | 0.027 |
| OSBP2 (UniProt Q969R2) | 0 | 0.077 | 0.036 | -0.103 | -0.223 | -0.006 | 0.023 | 0.051 | -0.011 | 0 | -0.056 | -0.014 | -0.055 | 0.062 | -0.077 | -0.001 | -0.881 (active) | 0.279 | 0.068 | 0.104 |
